# Compounds without any hit were thinned out: in the full panel of roughly 83,000, 20% have a hit.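 Activity criterion: percent growth below 10, measured after cells in 96-well plates were exposed to a single compound concentration for 48 hours.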 A number with no mark means an inactive call. The source made the active and inactive calls.
# Test system: NCI-H322M lung
# Assay: NCI-60 one-dose screen, 48 h (100 = growth as untreated, 0 = no growth, -100 = all killed)
# Settings: 10 µM unless noted
row,SMILES,growth
1,CC(=O)NNC(=O)c1sc(NC(C)=O)nc1C,121%
2,Nc1ccc(S(=O)(=O)c2ccc(NO)cc2)cc1,116%
3,Cc1c(Cc2ccccc2)c(=O)oc2c(C)c(OCC(=O)n3nc(C#N)cc3N)ccc12,93.6%
4,NC(=O)CC(NC(=O)COc1ccc(Cl)cc1Cl)C(=O)O (stereo not given),102%
5,CCCCCCCCC1OC1CCCCCCCC(=O)O (stereo not given),102%
6,CC(=O)/C(=C/c1ccc(-c2ccccc2)cc1)C(=O)c1ccccc1,100%
7,COc1ccc(-c2nc(Nc3nc4ccccc4[nH]3)nc(N)c2C#N)cc1,111%
8,CCC(CCCN1C(=O)c2ccccc2C1=O)Nc1cc(OC)cc2cccnc12 (stereo not given),116%
9,CC(=O)OC1/C=C\CC/C=C\C1 (stereo not given),102%
10,CCc1ccc(C(=Nc2ccc(N(C)C(=O)CN3CCN(C)CC3)cc2)c2c(O)[nH]c3ccc(C(=O)OC)cc23)cc1,-39.7% (active)
11,c1ccc2[nH]c(-c3ccc(OCCCCCOc4ccc(-c5nc6ccccc6[nH]5)cc4)cc3)nc2c1,72.7%
12,Oc1ccc(CN(Cc2ccc(C(F)(F)F)cc2)Cc2ccc(O)c3ncccc23)c2cccnc12,31.5%
13,COc1ccc2nc3cc(Cl)ccc3c(NCCCNC(C)=O)c2c1,34.4%
14,O=C(N/N=C\c1ccc(Cl)cc1)C(=O)N/N=C\c1ccc(Cl)cc1,92.9%
15,Cc1nc2c(nnn2-c2ccccc2)c2nc(-c3ccccc3)oc(=O)c12,103%
16,COC(=O)c1ccc2[nH]c(O)c(C(=Nc3ccc(N(C)C(=O)CN4CCN(C)CC4)cc3)c3ccc(N)cc3)c2c1,77.4%
17,Cc1nc(N)sc1C(=O)NCCO,127%
18,CC(=O)Nc1nc(C)c(C(=O)N/N=C/N2CCOCC2)s1,115%
19,O=C(O)CC1Cc2ccccc2C1C(=O)O (stereo not given),113%
20,Cc1ccc2c(c1)C(=O)CCS2,93.5%

row,SMILES,growth
1,CCC(C)(C)c1ccc(OCCCCCCN2CCNCC2)cc1,76.1%
2,c1ccc(Nc2ccccn2)cc1,106%
3,Brc1ccc(-c2nc3ccccc3s2)cc1,92.7%
4,O=C1/C(=N\c2cc(=O)[nH]n2S(=O)(=O)c2ccccc2)Nc2ccccc21,105%
5,CCCC(C)c1cc(Cc2cc(Cl)cc(Cl)c2O)c(O)c(Cc2cc(Cl)cc(Cl)c2O)c1 (stereo not given),9.16% (active)
6,c1ccc(Nc2ncc3c(n2)-c2cccn2CC3)cc1,86.9%
7,CC1=C(C)C(=O)C(C(C)C2=C(C)C(=O)C(C)=C(C)C2=O)=C(C)C1=O,111%
8,C=CCSc1nnc(COc2ccc3c(C)c(Cc4ccccc4)c(=O)oc3c2C)o1,99.2%
9,CCOc1nc(-c2ccccc2)cc2c(O)c(C(=O)N/N=C/c3ccccc3O)[nH]c(=O)c12,107%
10,CC(=O)Nc1nc(C)c(C(=O)NNC(=O)Nc2ccccc2)s1,120%
11,c1cc[c]([Bi]([c]2ccccc2)[c]2ccccc2)cc1,88%
12,COc1cc(NC(=O)CSc2nc3ccc(Cl)cc3c(=O)n2-c2ccc(F)cc2)cc(OC)c1OC,86.9%
13,CC(=O)Nc1nc(C)c(C(=O)NN)s1,96%
14,COC(=O)C(C)[C@H]1CC[C@@H]2[C@]1(C)CC=C1[C@]23C=C[C@]2(C[C@@H](OC(C)=O)CC[C@]12C)C(C(=O)OC)C3C(=O)OC (stereo not given in full),102%
15,Cc1nc2c(nnn2-c2ccccc2)c2nc(-c3ccc(Cl)cc3)oc(=O)c12,103%
16,CCCCCCCCC/C(=N\NC(=O)c1ccncc1)c1ccc(O)c(O)c1O,36.1%
17,CNCCCNCCCCNCCCN1C(=O)c2ccc3c4c(ccc(c24)C1=O)C(=O)N(CCCNCc1ccccc1OC)C3=O,22.8%
18,Cc1nc(NC(=S)Nc2ccc(F)cc2)sc1C(=O)NNC(=S)Nc1ccc(F)cc1,86.8%
19,CCOc1ccc(/C=N/NC(=O)c2cccc3ccccc23)cc1OCC,119%
20,O=C(/C=C/c1ccc(Br)cc1)c1ccccc1,106%

# Reference: PubChem BioAssay (NCI)
